Values joined by “and” are separate entries in the source; they are usually repeats but may differ in a detail not shown here. Equal entries are not always repeated. Among all 5,500 compounds or so, about 2,000 (36%) were called active. Roughly 18% stayed inconclusive and do not appear here. Rule as the data show it: active = normalized growth mostly below about 0.91 (no sharp cut-off); inconclusive = no clear call, values can overlap the other calls; inactive = mostly above about 0.92. The list shows a part of the results.
Assay: chemical genetic growth profiling, strain panel (AID 1159580);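 also: tested at 20 µM; growth read once vehicle control cultures reached saturation at 30 °C; 1 = growth at the plate median or of vehicle wells; lower values mean less growth of the strain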
Conditions: S. cerevisiae deletion strains, growth OD

Measured: normalized growth

C[C@@H]1CC[C@@]2(OC1)O[C@H]1CC3C4CC[C@H]5C[C@@H](O)CC[C@]5(C)C4CC[C@]3(C)[C@H]1[C@@H]2C (stereo not given in full)
inactive: locus YAL013W, strain DEP1, hits give low values 0.985 | locus YAL021C, strain ccr4, hits give low values 1.02 | locus YAL026C, strain drs2, hits give low values 1.01 | locus YAL030W, strain snc1, hits give low values 0.994 | locus YBL061C, strain skt5, hits give low values 1 | locus YBR009C, strain hhf1, hits give low values 0.99 | locus YBR021W, strain FUR4, hits give low values 1.11 | locus YBR023C, strain chs3, hits give low values 1 | locus YBR171W, strain sec66, hits give low values 0.994 | locus YBR229C, strain ROT2, hits give low values 0.988 | locus YBR231C, strain swc5, hits give low values 0.988 | locus YBR279W, strain paf1, hits give low values 0.996 | locus YCL011C, strain gbp2, hits give low values 0.994 | locus YCL016C, strain dcc1, hits give low values 0.998 | locus YCL029C, strain bik1, hits give low values 0.978 | locus YCL061C, strain MRC1, hits give low values 0.987 | locus YCL069W, strain vba3, hits give low values 1 | locus YCR088W, strain abp1, hits give low values 0.986 | locus YDL005C, strain med2, hits give low values 0.999 | locus YDL035C, strain GPR1, hits give low values 1.02 | locus YDL040C, strain nat1, hits give low values 0.998 | locus YDL074C, strain BRE1, hits give low values 1 | locus YDL101C, strain DUN1, hits give low values 0.983 | locus YDL134C, strain PPH21, hits give low values 0.972 | locus YDL185W, strain tfp1, hits give low values 0.954 | locus YDL192W, strain arf1, hits give low values 0.978 | locus YDR001C, strain nth1, hits give low values 0.997 | locus YDR069C, strain doa4, hits give low values 0.993 | locus YDR101C, strain arx1, hits give low values 1.01 | locus YDR137W, strain rgp1, hits give low values 1 | locus YDR159W, strain sac3, hits give low values 1 | locus YDR162C, strain NBP2, hits give low values 0.994 | locus YDR195W, strain ref2 0.989 | locus YDR297W, strain sur2, hits give low values 0.988 | locus YDR318W, strain mcm21, hits give low values 0.977 | locus YDR334W, strain swr1, hits give low values 0.993 | locus YDR335W, strain msn5, hits give low values 0.996 | locus YDR388W, hits give low values 0.981 | locus YDR392W, strain spt3, hits give low values 0.981 | locus YDR502C, strain sam2, hits give low values 0.992 | locus YEL003W, strain gim4, hits give low values 0.994 | locus YEL037C, strain rad23, hits give low values 0.989 | locus YEL061C, strain CIN8 (second series), hits give low values 0.992 | locus YER015W, strain faa2, hits give low values 0.996 | locus YER016W, strain bim1, hits give low values 0.998 | locus YER110C, hits give low values 0.969 | locus YER111C, strain swi4, hits give low values 0.994 | locus YER155C, strain BEM2 (second series), hits give low values 0.977 | locus YER155C, strain BEM2, hits give low values 0.999 | locus YER167W, strain BCK2, hits give low values 0.997 | locus YFR010W, strain ubp6, hits give low values 1 | locus YGL078C, strain dbp3, hits give low values 0.956 | locus YGL086W, strain mad1, hits give low values 0.993 | locus YGL167C, strain pmr1, hits give low values 0.999 | locus YGL173C, strain kem1, hits give low values 0.998 | locus YGL227W, strain vid30, hits give low values 0.987 | locus YGL240W, strain doc1, hits give low values 1.01 | locus YGL248W, strain PDE1, hits give low values 0.988 | locus YGL253W, strain hxk2, hits give low values 1 | locus YGR135W, strain pre9, hits give low values 0.941 | locus YGR252W, strain gcn5, hits give low values 1 | locus YHR013C, strain ard1, hits give low values 0.988 | locus YHR027C, strain rpn1, hits give low values 0.992 | locus YHR030C, strain SLT2, hits give low values 0.985 and 1 | locus YHR079C, strain IRE1 (second series), hits give low values 0.987 | locus YHR079C, strain IRE1, hits give low values 0.993 | locus YHR094C, strain hxt1, hits give low values 0.97 | locus YHR129C, strain ARP1, hits give low values 0.991 | locus YHR142W, strain chs7, hits give low values 1.03 | locus YHR200W, strain rpn10, hits give low values 0.997 | locus YIL066C, strain RNR3, hits give low values 1 | locus YIL073C, strain SPO22, hits give low values 0.892 | locus YIL125W, strain kgd1, hits give low values 0.979 | locus YIR030C, strain dcg1, hits give low values 0.977 | locus YJL092W, strain hpr5, hits give low values 0.99 | locus YJL095W, strain BCK1 (second series), hits give low values 0.989 | locus YJL095W, strain BCK1, hits give low values 0.979 and 0.99 | locus YJL115W, strain asf1, hits give low values 0.976 | locus YJL129C, strain trk1, hits give low values 0.977 | locus YJL134W, strain LCB3, hits give low values 0.993 | locus YJL154C, strain vps35, hits give low values 0.99 | locus YJL164C, strain tpk1, hits give low values 0.996 | locus YJL166W, strain qcr8, hits give low values 0.989 | locus YJL168C, strain set2, hits give low values 0.977 | locus YJL187C, strain SWE1 (second series), hits give low values 0.977

Reference: PubChem BioAssay AID1159580 (chemical genetic matrix, 2015)
